# Compound activity as filed in PubChem.
# TDP1 cell noCPT: qHTS for Inhibitors of human tyrosyl-DNA phosphodiesterase 1 (TDP1): qHTS in cells in absence of CPT | DT40 Tdp1-/- hTDP1 cells, no CPT, ATP luminescence, 48 h | Potency, µM (series often up to 46.2 µM), for the others: at the highest dose activity change, negative = growth inhibition, hits mostly inhibitors | hit rate 15% among 420,000 | AID 686978, 2013; note: potency is the fitted concentration of half-maximal effect; nearly all actives have a fitted effect of over 55% in size
#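 Readout: luminescence from CellTiter-Glo after 30 min in the dark at RT. Cells: DT40 Tdp1-/- with stable hTDP1, 400/well. Exposure: compounds alone, ≥48 hr, 37 °C.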
# ALOX12 inh: ALOX12 (human) lipoxygenase inhibition; purified 12hLO, xylenol orange hydroperoxide absorbance; Potency, µM (titrated, usually from 108 µM), without a hit: at the highest dose activity change, negative = inhibition, most hits filed as inhibitors; hit rate 1.1% among 580,000; P18054; note: potency is the fitted concentration of half-maximal effect
# Target sequence (P18054 whole entry, looked up): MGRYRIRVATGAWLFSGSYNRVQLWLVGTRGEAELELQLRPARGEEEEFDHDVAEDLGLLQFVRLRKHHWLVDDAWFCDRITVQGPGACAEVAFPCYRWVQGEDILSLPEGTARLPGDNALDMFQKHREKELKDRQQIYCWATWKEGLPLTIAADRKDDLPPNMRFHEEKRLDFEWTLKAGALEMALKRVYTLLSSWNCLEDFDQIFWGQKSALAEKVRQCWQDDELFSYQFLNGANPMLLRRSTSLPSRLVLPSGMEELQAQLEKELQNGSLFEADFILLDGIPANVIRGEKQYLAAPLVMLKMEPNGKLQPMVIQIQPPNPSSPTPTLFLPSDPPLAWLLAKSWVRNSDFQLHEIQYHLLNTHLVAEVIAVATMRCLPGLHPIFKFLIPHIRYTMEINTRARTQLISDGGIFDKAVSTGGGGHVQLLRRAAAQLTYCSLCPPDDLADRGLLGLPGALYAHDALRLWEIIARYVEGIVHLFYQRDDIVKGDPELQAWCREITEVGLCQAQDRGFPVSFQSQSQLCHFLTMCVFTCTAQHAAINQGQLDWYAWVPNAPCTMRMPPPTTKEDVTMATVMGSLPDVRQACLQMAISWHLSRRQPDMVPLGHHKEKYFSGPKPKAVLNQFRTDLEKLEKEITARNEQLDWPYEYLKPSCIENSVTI
#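 Purified human 12hLO (150 nM final) in 25 mM Hepes, 0.01% Triton X-100, pH 7.0 was preincubated 15 min at room temperature with compound. Then 40 uM arachidonic acid was added, 30 min. Hydroperoxide was read by Fe-XO absorbance ratio 573/405 nm.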
# TDP1 cell CPT: DT40-hTDP1 cell growth loss with CPT; hit rate 12% among 420,000; chicken DT40 Tdp1-/-;hTDP1 cells + 20 nM CPT, ATP luminescence, 48 h; Potency, µM (titrated, usually from 46.2 µM), without a hit: at the top dose activity change, negative = growth inhibition, most hits filed as inhibitors; AID 686979; note: potency is the fitted concentration of half-maximal effect; nearly all actives have a fitted effect of over 55% in size
#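 Cell growth measured by CellTiter-Glo luminescence after a minimum 48 h, 37 C compound exposure with 20 nM CPT in Tdp1-knockout DT40 cells stably expressing hTDP1, seeded 400/well; qHTS titration format.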
# IL1B secr inh: blocks inflammasome-driven IL-1 beta release. THP-1 LPS/ATP IL-1B secretion, AlphaLISA, 16 h; active compounds read low. hit rate 4.7% among 360,000. activity change, % at 57.5 µM; in the data active = activity change below about -50%; inconclusive = mostly about -30% to -49%
#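 THP-1 cells pretreated 1 hr with compounds (up to 57.5 uM final), then stimulated with LPS (250 ng/mL final) plus ATP (1.25 mM final); secreted IL-1B measured by AlphaLISA after 16 hr, decreased signal indicating inhibition.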
# HT1080NT lethal: kills 2HG-producing HT-1080-NT fibrosarcoma cells | HT-1080-NT fibrosarcoma viability, CellTiter-Glo ATP luminescence, 48 h | Potency, µM (titrated, usually from 46.1 µM), for the others: at the top dose activity, negative = less viability, actives largely listed as cytotoxic | hit rate 1.6% among 360,000 | AID 686970;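 note: NT is the 2HG producing partner of a matched IDH1 knockdown line; potency is the fitted concentration of half-maximal effect; 0% = DMSO-treated cells and -100% = media-only wells without cells; nearly all actives have a fitted effect of over 55% in size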
#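 HT-1080-NT fibrosarcoma cells (2HG-overproducing), 750 cells/well in RPMI with 5% FBS, dosed after 2 h and incubated 48 h at 37C. CellTiter-Glo luminescence normalized to DMSO and no-cell wells; concentration-response curves fitted and classed.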
# HT1080 IDH1KD tx: toxicity to HT-1080 IDH1 knockdown cells (counter line); HT-1080 IDH1 knockdown viability, ATP luminescence, 48 h; Potency, µM (highest dose often 46.1 µM), for the others: at the highest dose activity, negative = toxicity, most hits filed as cytotoxic; hit rate 2% among 360,000;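 note: potency is the fitted concentration of half-maximal effect; 0% = DMSO wells and -100% = cell-free medium wells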
#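 Assay cells: HT-1080 with IDH1 knockdown, 750 per well, RPMI/5% FBS. Exposure: 48 h at 37 °C following 2 h pre-incubation. Read: CellTiter-Glo luminescence; fitted concentration-response, curve class assigned.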
# * marks the source's active call; other numbers are inactive results; ? = inconclusive; nt = no result given; [ ] = dose if it differs, or a comment. This is one part of a sample in which hits are shown more often than they occur. Unless noted, calls come from the whole dose curve; as a rule, active = well fitted curve in the direction sought with a large enough effect; inconclusive = small, poorly fitted or top-dose-only effect, or another doubt; inactive = no such curve, though single readings can be large; an effect the other way counts as inactive or inconclusive. Unless noted, % is set by controls: 0 for no effect and ±100 for the full control effect.
SMILES,TDP1 cell noCPT,ALOX12 inh,TDP1 cell CPT,IL1B secr inh,HT1080NT lethal,HT1080 IDH1KD tx
O=C(C1CCC(Cn2c(=O)c3sccc3n(Cc3ccccc3F)c2=O)CC1)N1CCOCC1 (configuration not stated),?,-4%,16µM*,nt,nt,nt
COc1ccccc1NC(=O)COc1ccc(/C=N/n2cnnc2)cc1OC,-12%,1%,2%,-3,0%,-5%
CCOc1ccc(/C=C/C(=O)c2ccccc2)cc1,?,6%,?,?,6%,5%
Cn1ccnc1C(=O)N1CCC(N2C(=O)C3(CCCCC3)C2c2ccncc2)CC1 (configuration not stated),nt,44%,nt,nt,nt,nt
Cc1ccccc1C(=O)N1CCC2(CC1)N(c1ccccc1)C(=O)CS2(=O)=O,nt,-1%,nt,nt,nt,nt
Cc1cc(C(=O)N2CCC2(C)C(=O)Nc2cc(C(C)(C)C)nn2C)nn1C (configuration not stated),-1%,5%,0%,-6,16%,30%
C=CCn1c(-c2ccc(OC)cc2)csc1=Nc1c(C)n(C)n(-c2ccccc2)c1=O,21µM*,-14%,21µM*,-19,-18%,-14%
COc1ccc(NC(=O)c2ccc(-n3c(C)ccc3C)cc2)c(OC)c1,?,0%,?,-75*,-4%,-22%
Cc1noc(C)c1C(=O)N1CCC2(CC1)CCN(c1cccc(-c3ccccc3)c1)CC2,4.6µM*,-21%[57.4 µM],?,nt,nt,nt
O=c1c([N+](=O)[O-])c(NCCN2CCCCCC2)c2ccccc2n1-c1ccccc1,-4%,-23%,-19%,-5,0%,4%
CCc1nc2c(c(-c3ccc(Cl)cc3)n1)CN([S+](=O)([O-])c1cccs1)CC2,nt,-7%,nt,nt,nt,nt
O=C(NCCCN1CCN(c2ccc(F)cc2)CC1)C1COc2ccccc2C1 (configuration not stated),?,-20%,23µM*,nt,nt,nt
COc1cc(Cl)ccc1OC1(C)CCN(Cc2cccc(OC)c2OC)C1 (configuration not stated),16µM*,-7%,13µM*,-3,?,?
NC(=S)NN=C1c2ccccc2-c2cc(Br)ccc21,3.7µM*,40µM*,5.2µM*,-5,-9%,-27%
C[C@@H]1CC=C[C@@H]2[C@H]1C(=O)N(Cc1ccccc1)[C@H]2c1cccc(Br)c1,?,?,?,28,9%,0%
O=C(/C(=C/O)N=Nc1ccccc1)c1cccs1,?,-13%,?,-74*,16µM*,?
CC(=O)Oc1ccc(C(c2ccc(OC(C)=O)cc2)c2ccccn2)cc1,15µM*,13%,?,-77*,?,?
CCOc1ccc2nc(NC3=NC(c4ccc(OC)cc4)CC(=O)N3)nc(C)c2c1 (configuration not stated),21µM*,?,23µM*,-103*,?,?
Cc1ccccc1N(C(=O)c1snc(C(N)=O)c1N)C(C(=O)NCC1CCCO1)c1ccc(N(C)C)cc1 (configuration not stated),?,-25%,?,-9,-14%,-11%
O=C(NCC(c1cccnc1)N1CCc2ccccc21)c1cccc(F)c1 (configuration not stated),21µM*,2%,15µM*,nt,nt,nt
CCC(C(=O)Nc1ccc(C(C)C)cc1)n1cnc2ccccc2c1=O (configuration not stated),nt,45%,nt,nt,nt,nt
O=C(N/N=C/c1ccc[nH]1)c1ccccc1[N+](=O)[O-],-10%,0%,-4%,-8,11%,10%
COC(=O)C1(Cc2cc(-c3cccc(Br)c3)no2)CCN(C(=O)OC(C)(C)C)CC1,?,-5%,?,-7,-10%,-17%
COc1ccc(C2Nc3cccc(O)c3C(=O)N2Cc2ccccc2)cc1COc1ccc(NC(C)=O)cc1 (configuration not stated),nt,3%,nt,nt,nt,nt
COc1cc(C2CC(=O)c3cnc(N4CCN(Cc5ccccc5)CC4)nc3C2)cc(OC)c1OC (configuration not stated),7.3µM*,7%,7.3µM*,12,-11%,-3%
SMILES,TDP1 cell noCPT,ALOX12 inh,TDP1 cell CPT,IL1B secr inh,HT1080NT lethal,HT1080 IDH1KD tx
CCc1ccc(C(=O)COC(=O)c2cc([N+](=O)[O-])ccc2N2CCOCC2)cc1,18µM*,-4%,?,-15,9.2µM*,8.2µM*
CCN1CCN(c2sc(S(C)(=O)=O)nc2S(=O)(=O)c2ccc(C)cc2)CC1,15µM*,0%,?,-85*,8%,3%
Cc1ccc2c(C)nc(Nc3nccc(C)n3)nc2c1,nt,7%,nt,nt,nt,nt
NC1CCN(C(=O)C2CCCN(c3nc(-c4ccccc4)nc4c3CCC4)C2)CC1 (configuration not stated),nt,50%,nt,nt,nt,nt
CC1=C(C(=O)OCc2ccccc2)C(c2cccc([N+](=O)[O-])c2)NC(=O)N1 (configuration not stated),18µM*,?,?,-2,7%,-1%
Cc1nn(-c2ccccc2)c(N2CCCC2)c1/C=N/Nc1ccc(S(=O)(=O)Nc2ccccc2)cc1[N+](=O)[O-],7.3µM*,-19%,5.8µM*,33,-16%,-7%
O=C(CNS(=O)(=O)c1ccc(Br)s1)N1CCN(c2ccc(F)cc2)CC1,23µM*,?,?,-1,-2%,-1%
Nc1c(Cl)ncnc1N/N=C/c1ccccn1,0.021µM*,?,0.018µM*,-83*,?,?
CCOc1ccccc1NC(=O)c1nn(C)c2c1CSc1ccccc1-2,18µM*,12%,?,nt,nt,nt
CCOC(=O)c1ccc(-c2ccc3c(=O)c4ccccc4n(C)c3c2)cc1F,?,-10%,15µM*,45,7%,18%
Cc1nn(C)c2c1c(-c1ccccc1)cc(=O)n2Cc1ccccc1C#N,?,-19%,23µM*,nt,nt,nt
CC(C)[C@H](Nc1ccc(C(F)(F)F)cc1[N+](=O)[O-])C(=O)O,0%,2%,2%,28,-3%,-7%
C=C(C)C1CC=C(C)/C(=N/NC(=O)Nc2ccccc2)C1 (configuration not stated),nt,5%,nt,nt,nt,nt
Fc1cccc(/C=C2\CCCC3=C2NC(=S)NC3c2cccc(F)c2)c1 (configuration not stated),21µM*,?,?,-12,-18%,-9%
CCS(=O)(=O)N1CCC(N2CCCC(C(=O)NCCc3ccccc3)C2)CC1 (configuration not stated),nt,8%,nt,nt,nt,nt
Nc1ncccc1OCc1ccc(Br)cc1,18µM*,0%,-27%,-10,-17%,-9%
Cc1nc(N2CCC(C(=O)NC3CCCCCC3)CC2)cc(C(F)(F)F)n1,nt,10%,nt,nt,nt,nt
